Results filed as inconclusive are left out. Activity calls are given as the source filed them. Unless noted, calls follow the shape of the full dose curve.
What was measured:
[1] = qHTS assay to identify small molecule agonists of the sonic hedgehog signaling (Shh) pathway (AID 1259368);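 also: NIH/3T3-derived 3T3Gli1-Luc cells carrying a stable Gli1-driven firefly luciferase reporter; series mostly up to about 92 µM; nearly all actives have a fitted effect of over 15% in size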
Summary of the method: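 Luminescence was read after 30 min at room temperature with luciferase reagent. Before that, 3T3Gli1-Luc cells (NIH/3T3 clone, stable Gli1-Luc reporter; 2,000/well) were exposed to compounds for 24 hr at 37C, 5% CO2, compounds being added 4 hr post-plating.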

[2] = qHTS assay to identify small molecule antagonists of the sonic hedgehog signaling (Shh) pathway (AID 1259369); also: nearly all actives have a fitted effect of over 45% in size
Summary of the method: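 Antagonist mode: compound added to 3T3 Gli1-Luc cells followed by conditioned-medium stimulation, 24 h at 37 C, 5% CO2. Inhibition taken as loss of Gli1-driven luciferase luminescence.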

[3] = target: Estrogen receptor beta (Homo sapiens) (UniProt Q92731); test: qHTS assay to identify small molecule agonists of the estrogen receptor beta (ER-beta) signaling pathway (AID 1259377; active = well fitted activation curve with a large enough effect in the signal ratio in the repeat runs, not every such curve was filed as active; the % refers to the signal ratio)
Sequence of Estrogen receptor beta (Homo sapiens) (Q92731 whole entry, looked up): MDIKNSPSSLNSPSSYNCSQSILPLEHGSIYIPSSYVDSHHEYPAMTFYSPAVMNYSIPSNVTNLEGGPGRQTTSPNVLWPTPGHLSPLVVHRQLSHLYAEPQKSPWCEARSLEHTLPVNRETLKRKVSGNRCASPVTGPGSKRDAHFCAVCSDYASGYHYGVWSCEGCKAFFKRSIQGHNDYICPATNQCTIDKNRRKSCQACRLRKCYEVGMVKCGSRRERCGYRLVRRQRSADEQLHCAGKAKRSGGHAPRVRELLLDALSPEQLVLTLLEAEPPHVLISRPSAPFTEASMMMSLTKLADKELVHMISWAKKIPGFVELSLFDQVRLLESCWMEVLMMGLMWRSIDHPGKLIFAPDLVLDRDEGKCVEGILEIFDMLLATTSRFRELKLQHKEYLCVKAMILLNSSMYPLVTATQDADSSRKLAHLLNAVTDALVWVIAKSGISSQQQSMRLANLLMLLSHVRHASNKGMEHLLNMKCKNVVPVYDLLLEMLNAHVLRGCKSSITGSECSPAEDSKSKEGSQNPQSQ
Summary of the method: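 Reporter cells (HEK293T, ER-beta-UAS-bla) receive compounds or DMSO after a 6 hr pre-incubation. They then incubate 16 hr at 37C/5% CO2, and fluorescence from LiveBLAzer B/G substrate is measured after 2 hours at room temperature.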

[4] = target: Estrogen receptor beta (Homo sapiens) (UniProt Q92731); test: qHTS assay to identify small molecule antagonists of the estrogen receptor beta (ER-beta) signaling pathway (AID 1259378; active = well fitted inhibition curve with a large enough effect in the signal ratio in the repeat runs, not every such curve was filed as active; the % refers to the signal ratio)
Summary of the method: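 Antagonist mode: compounds added to beta-lactamase reporter HEK293T ER-beta-UAS cells stimulated with E2 (1nM final), 16 hr at 37C. LiveBLAzer B/G FRET substrate, 2 hours room temperature, fluorescence read-out.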

[5] = qHTS assay to identify small molecule agonists of the androgen receptor (AR) signaling pathway in the presence of an antagonist - cell viability counter screen (AID 1259379; active = well fitted curve in the direction sought with a large enough effect in the repeat runs; an effect the other way counts as inactive or inconclusive;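 also: MDA-kb2 human breast cancer cells carrying an MMTV luciferase reporter; series mostly up to about 92 µM; nearly all actives have a fitted effect of over 25% in size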)
Summary of the method: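 Cytotoxicity counter-screen run in the same wells as the nilutamide-challenged (3.0 µM final) AR agonist assay in MDA-kb2 cells. Compounds tested at 15 concentrations for 16 h, 37 °C without CO2; CellTiter-Fluor fluorescence read.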

[6] = qHTS assay to identify small molecule antagonists of the estrogen receptor beta (ER-beta) signaling pathway - cell viability counter screen (AID 1259382; active = well fitted curve in the direction sought with a large enough effect in the repeat runs; an effect the other way counts as inactive or inconclusive;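 also: HEK293T cells carrying ER-beta-UAS-bla reporter stimulated with estradiol; series mostly up to about 92 µM; nearly all actives have a fitted effect of over 55% in size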)
Summary of the method: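 Cytotoxicity was measured in the same wells by CellTiter-Glo luminescence after 30 min at room temperature. Cells were ER-beta-bla HEK293T in charcoal-stripped serum, given compound together with 1 nM E2 and incubated 16 h at 37C.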

[7] = target: Estrogen receptor (Homo sapiens) (UniProt P03372); test: qHTS assay to identify small molecule agonists of the estrogen receptor alpha (ER-alpha) signaling pathway in the presence of an antagonist (AID 1259383); also: top concentration of the series differs between compounds; nearly all actives have a fitted effect of over 15% in size
Sequence of Estrogen receptor (Homo sapiens) (P03372 whole entry, looked up): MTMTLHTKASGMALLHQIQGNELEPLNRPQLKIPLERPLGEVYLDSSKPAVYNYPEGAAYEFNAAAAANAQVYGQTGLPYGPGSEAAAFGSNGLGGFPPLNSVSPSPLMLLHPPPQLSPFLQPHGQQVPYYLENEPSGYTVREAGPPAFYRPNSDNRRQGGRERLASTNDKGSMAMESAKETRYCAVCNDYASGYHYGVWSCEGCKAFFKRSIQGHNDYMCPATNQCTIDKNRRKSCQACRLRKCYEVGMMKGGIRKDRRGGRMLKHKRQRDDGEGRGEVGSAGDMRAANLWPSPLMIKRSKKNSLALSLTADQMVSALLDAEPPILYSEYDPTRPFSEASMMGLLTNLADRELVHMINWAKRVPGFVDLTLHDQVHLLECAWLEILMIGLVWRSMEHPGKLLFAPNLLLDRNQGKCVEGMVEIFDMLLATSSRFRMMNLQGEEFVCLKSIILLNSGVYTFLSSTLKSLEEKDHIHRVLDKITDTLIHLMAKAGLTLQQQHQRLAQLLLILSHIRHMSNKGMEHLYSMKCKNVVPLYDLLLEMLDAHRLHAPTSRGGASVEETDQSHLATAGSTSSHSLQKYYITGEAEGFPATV
Summary of the method: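 Agonist-mode confirmation run in the presence of 10.0nM (final) ICI-182,780 antagonist. The reporter was ERE-driven luciferase in VM7Luc4E2 cells, grown in charcoal-stripped serum. Cells were exposed to 15-concentration compound series for 22hr, then ONE-Glo luminescence was read.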

[8] = target: Thyrotropin receptor (Homo sapiens) (UniProt P16473); test: qHTS assay to identify small molecule antagonists of the thyroid stimulating hormone receptor (TSHR) signaling pathway (AID 1259385); also: nearly all actives have a fitted effect of over 20% in size
Sequence of Thyrotropin receptor (Homo sapiens) (P16473 whole entry, looked up): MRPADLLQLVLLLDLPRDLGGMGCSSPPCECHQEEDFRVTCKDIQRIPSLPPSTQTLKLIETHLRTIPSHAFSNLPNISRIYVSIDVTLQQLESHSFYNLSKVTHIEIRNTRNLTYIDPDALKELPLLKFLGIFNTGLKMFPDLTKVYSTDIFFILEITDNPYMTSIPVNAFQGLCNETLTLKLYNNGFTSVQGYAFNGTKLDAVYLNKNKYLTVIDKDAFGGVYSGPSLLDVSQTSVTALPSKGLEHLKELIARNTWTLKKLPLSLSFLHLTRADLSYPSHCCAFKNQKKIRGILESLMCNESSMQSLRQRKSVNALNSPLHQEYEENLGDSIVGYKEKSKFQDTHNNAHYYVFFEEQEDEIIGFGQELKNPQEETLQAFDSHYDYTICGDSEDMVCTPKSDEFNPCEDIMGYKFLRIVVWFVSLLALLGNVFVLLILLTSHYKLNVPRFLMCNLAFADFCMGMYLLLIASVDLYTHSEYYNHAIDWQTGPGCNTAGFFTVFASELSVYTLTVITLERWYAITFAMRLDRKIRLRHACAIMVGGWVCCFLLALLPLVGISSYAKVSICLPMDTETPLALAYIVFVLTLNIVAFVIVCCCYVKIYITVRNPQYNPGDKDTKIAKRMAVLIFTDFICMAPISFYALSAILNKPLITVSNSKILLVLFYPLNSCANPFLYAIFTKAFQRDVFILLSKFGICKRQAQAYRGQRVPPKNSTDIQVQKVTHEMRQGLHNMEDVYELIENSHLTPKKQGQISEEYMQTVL
Summary of the method: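 Antagonist mode: compound-treated TSHR-expressing HEK293 cells were stimulated with 1.5 ng/mL TSH (final) in presence of Ro20-1724 for 30 min at RT. HTRF cAMP detection after 1 h; each compound tested at 15 concentrations, triplicate.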

[9] = qHTS assay to identify small molecule agonists of the estrogen receptor alpha (ER-alpha) signaling pathway in the presence of an antagonist - cell viability counter screen (AID 1259386; active = well fitted curve in the direction sought with a large enough effect in the repeat runs; an effect the other way counts as inactive or inconclusive; also: series mostly up to about 92 µM; nearly all actives have a fitted effect of over 30% in size)
Summary of the method: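 Compounds tested at 15 concentrations for 22 h at 37C alongside 10.0nM (final) ICI-182,780 antagonist, in VM7Luc4E2 cells grown in phenol red-free, charcoal-stripped medium. Viability read by CellTiter-Fluor fluorescence after 1 h reagent incubation.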

[10] = target: Progesterone receptor (Homo sapiens) (UniProt P06401); test: qHTS assay to identify small molecule agonists of the progesterone receptor (PR) signaling pathway (AID 1346784); also: nearly all actives have a fitted effect of over 30% in size
Sequence of Progesterone receptor (Homo sapiens) (P06401 whole entry, looked up): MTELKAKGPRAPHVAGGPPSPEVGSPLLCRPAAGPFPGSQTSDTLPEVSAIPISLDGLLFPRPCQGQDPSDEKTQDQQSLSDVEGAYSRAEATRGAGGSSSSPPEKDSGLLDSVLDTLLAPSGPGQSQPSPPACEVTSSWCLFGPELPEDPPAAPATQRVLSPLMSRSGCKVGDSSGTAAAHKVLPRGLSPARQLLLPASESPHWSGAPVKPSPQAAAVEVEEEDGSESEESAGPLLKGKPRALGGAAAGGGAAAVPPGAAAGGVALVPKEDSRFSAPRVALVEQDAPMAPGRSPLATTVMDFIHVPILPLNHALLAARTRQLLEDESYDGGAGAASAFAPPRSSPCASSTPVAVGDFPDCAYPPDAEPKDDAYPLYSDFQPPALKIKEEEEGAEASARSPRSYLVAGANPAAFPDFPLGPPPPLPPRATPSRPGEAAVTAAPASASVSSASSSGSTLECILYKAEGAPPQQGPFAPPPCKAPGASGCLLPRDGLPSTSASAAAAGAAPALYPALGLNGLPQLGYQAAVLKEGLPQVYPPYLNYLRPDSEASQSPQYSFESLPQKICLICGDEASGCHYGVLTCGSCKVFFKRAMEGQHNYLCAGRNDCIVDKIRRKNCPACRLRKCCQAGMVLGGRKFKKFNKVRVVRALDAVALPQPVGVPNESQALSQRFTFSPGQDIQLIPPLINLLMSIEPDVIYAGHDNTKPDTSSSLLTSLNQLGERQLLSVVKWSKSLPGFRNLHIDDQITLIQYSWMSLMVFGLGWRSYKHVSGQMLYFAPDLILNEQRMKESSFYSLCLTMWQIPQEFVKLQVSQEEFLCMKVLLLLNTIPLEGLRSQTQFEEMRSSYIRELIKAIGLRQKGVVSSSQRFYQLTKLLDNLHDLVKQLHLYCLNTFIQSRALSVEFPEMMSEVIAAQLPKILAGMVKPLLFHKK
Summary of the method: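 Reporter assay, GripTite PR-UAS-bla HEK 293T cells: 16 hr exposure to DMSO-dissolved compounds at 37C, 5% CO2, in steroid-depleted (2% charcoal-stripped FBS) medium; beta-lactamase measured by FRET fluorescence.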

[11] = target: Progesterone receptor (Homo sapiens) (UniProt P06401); test: qHTS assay to identify small molecule antagonists of the progesterone receptor (PR) signaling pathway (AID 1346795; active = well fitted inhibition curve with a large enough effect in the signal ratio in the repeat runs, not every such curve was filed as active; the % refers to the signal ratio)
Summary of the method: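 Stimulus R5020 at 1 nM final; cells HEK293T PR-UAS-bla; medium with 2% charcoal-stripped FBS; compound exposure 16 hr at 37C, 5% CO2; detection by FRET beta-lactamase substrate, 2 hr, room temperature.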

[12] = qHTS assay to identify small molecule antagonists of the progesterone receptor (PR) signaling pathway - cell viability counter screen (AID 1346798; active = well fitted curve in the direction sought with a large enough effect in the repeat runs; an effect the other way counts as inactive or inconclusive; also: series mostly up to about 92 µM; nearly all actives have a fitted effect of over 50% in size)
Summary of the method: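 In the same plates used for the beta-lactamase readout, cell viability of compound- and R5020-treated PR-UAS-bla HEK293T cells (16 hr, 37C) was assessed by CellTiter-Glo luminescence.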

[13] = qHTS assay to identify small molecule agonists of the TGF-beta/Smad signaling pathway - cell viability counter screen (AID 1346829; active = well fitted curve in the direction sought with a large enough effect in the repeat runs; an effect the other way counts as inactive or inconclusive; also: top concentration of the series differs between compounds; nearly all actives have a fitted effect of over 45% in size)
Summary of the method: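 HEK 293T SBE-bla line, 5 hr compound exposure at 37 C, multiplexed CellTiter-Glo viability read by luminescence.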

[14] = qHTS assay to identify small molecule agonists of the TGF-beta/Smad signaling pathway (AID 1346859; active = well fitted activation curve with a large enough effect in the signal ratio in the repeat runs, not every such curve was filed as active; the % refers to the signal ratio; also: series mostly up to about 77 µM)
Summary of the method: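 Screening used HEK 293T SBE-bla cells at 4,000/well. Test agents: 5 hr, 37 C. Detection: FRET substrate, 2 hr RT, then excitation 405 nm with emissions at 460 and 530 nm.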

[15] = target: Thyrotropin-releasing hormone receptor (Homo sapiens) (UniProt P34981); test: qHTS assay to identify small molecule antagonists of the thyrotropin-releasing hormone receptor (TRHR) signaling pathway (AID 1346877; active = well fitted inhibition curve with a large enough effect in the repeat runs, not every such curve was filed as active; also: series mostly up to about 51 µM)
Sequence of Thyrotropin-releasing hormone receptor (Homo sapiens) (P34981 whole entry, looked up): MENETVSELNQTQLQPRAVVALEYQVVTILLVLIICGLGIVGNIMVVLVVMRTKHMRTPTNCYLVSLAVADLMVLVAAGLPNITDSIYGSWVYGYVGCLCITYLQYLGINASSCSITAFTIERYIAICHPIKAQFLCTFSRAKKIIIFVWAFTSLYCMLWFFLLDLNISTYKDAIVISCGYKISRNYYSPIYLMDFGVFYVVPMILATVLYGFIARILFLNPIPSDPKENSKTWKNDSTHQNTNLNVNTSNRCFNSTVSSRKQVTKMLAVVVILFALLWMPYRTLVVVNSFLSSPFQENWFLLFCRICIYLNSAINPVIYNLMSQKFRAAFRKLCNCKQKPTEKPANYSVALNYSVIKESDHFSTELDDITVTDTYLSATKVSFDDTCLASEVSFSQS
Summary of the method: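 Antagonist mode: after a 5 min room-temperature compound exposure, cells were stimulated with 1 nM (final) TRH. Dye-loaded TRHR-HEK293 cells were used, and calcium-dependent fluorescence was followed for 3 min, with 15-point titrations run in triplicate.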

[16] = qHTS assay to identify small molecule agonists or antagonists of the thyroid stimulating hormone receptor (TSHR) signaling pathway - wild type cell line counter screen (AID 1259384)
Summary of the method: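 Counter screen in untransfected Hek293: compounds (15-point titration, triplicate) plus phosphodiesterase inhibitor Ro20-1724 added after 18 h plating; 30 min RT. Intracellular cAMP via competitive d2/cryptate immunoassay, 1 h incubation.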

[17] = qHTS assay to identify small molecule antagonists of the TGF-beta/Smad signaling pathway - cell viability counter screen (AID 1346824; active = well fitted curve in the direction sought with a large enough effect in the repeat runs; an effect the other way counts as inactive or inconclusive; also: nearly all actives have a fitted effect of over 50% in size)
Summary of the method: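 Cytotoxicity counter-screen run in the same wells as the beta-lactamase Smad reporter read: CellTiter-Glo luminescence after 30 min at room temperature. HEK 293T SBE-bla cells had 5 hr compound exposure at 37 C with TGF-beta1 (0.25 ng/mL stock).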

[18] = qHTS assay to identify small molecule agonists of the progesterone receptor (PR) signaling pathway - cell viability counter screen (AID 1346799); also: nearly all actives have a fitted effect of over 45% in size
Summary of the method: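 Multiplexed viability read: CellTiter-Glo luminescence, 30 min RT, following LiveBLAzer FRET measurement on PR-UAS-bla HEK293T cells exposed to compounds 16 hr.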

[19] = qHTS assay to identify small molecule agonists of the estrogen receptor beta (ER-beta) signaling pathway - cell viability counter screen (AID 1259380; active = well fitted curve in the direction sought with a large enough effect in the repeat runs; an effect the other way counts as inactive or inconclusive; also: nearly all actives have a fitted effect of over 30% in size)
Summary of the method: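 Cell viability counter screen: CellTiter-Glo luminescence (30 min, room temperature) measured in the same wells as the beta-lactamase readout, after 16 hr compound exposure at 37C of ER-beta-bla HEK293T cells in 2% charcoal-stripped FBS medium.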

[20] = target: Androgen receptor (Homo sapiens) (UniProt P10275); test: qHTS assay to identify small molecule agonists of the androgen receptor (AR) signaling pathway in the presence of an antagonist (AID 1259381); also: nearly all actives have a fitted effect of over 15% in size
Sequence of Androgen receptor (Homo sapiens) (P10275 whole entry, looked up): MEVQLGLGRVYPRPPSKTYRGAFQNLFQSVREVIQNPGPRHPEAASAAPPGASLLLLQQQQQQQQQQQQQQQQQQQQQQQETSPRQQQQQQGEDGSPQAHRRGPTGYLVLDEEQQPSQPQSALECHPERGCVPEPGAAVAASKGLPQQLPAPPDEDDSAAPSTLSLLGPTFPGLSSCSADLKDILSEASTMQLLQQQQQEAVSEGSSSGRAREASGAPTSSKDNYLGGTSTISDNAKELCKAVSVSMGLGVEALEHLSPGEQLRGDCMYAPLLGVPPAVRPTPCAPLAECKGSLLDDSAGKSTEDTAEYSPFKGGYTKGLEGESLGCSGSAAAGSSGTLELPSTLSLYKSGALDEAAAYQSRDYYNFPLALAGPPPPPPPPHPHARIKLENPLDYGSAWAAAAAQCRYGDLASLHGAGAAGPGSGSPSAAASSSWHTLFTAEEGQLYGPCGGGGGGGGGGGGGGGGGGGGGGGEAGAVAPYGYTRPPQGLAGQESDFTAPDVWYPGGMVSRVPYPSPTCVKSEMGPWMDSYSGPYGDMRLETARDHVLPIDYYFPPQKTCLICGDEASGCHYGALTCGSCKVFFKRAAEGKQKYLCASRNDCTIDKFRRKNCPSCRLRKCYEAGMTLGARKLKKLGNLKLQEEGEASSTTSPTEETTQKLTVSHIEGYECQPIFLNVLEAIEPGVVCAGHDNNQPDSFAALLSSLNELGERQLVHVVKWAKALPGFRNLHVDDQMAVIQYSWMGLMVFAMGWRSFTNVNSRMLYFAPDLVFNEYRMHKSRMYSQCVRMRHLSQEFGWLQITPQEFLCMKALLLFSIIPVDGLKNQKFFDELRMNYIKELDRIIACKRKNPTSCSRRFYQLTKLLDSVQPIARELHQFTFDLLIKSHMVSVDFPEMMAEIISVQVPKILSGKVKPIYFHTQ
Summary of the method: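 Agonist-mode confirmation run against 3.0 uM final nilutamide: compounds titrated at 15 concentrations onto MDA-kb2 MMTV-luciferase reporter cells. Luminescence measured with ONE-Glo following 16 hr incubation, 37C, 0% CO2.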

Measured: Potency

CCCCCCCCCCCCN1CCOCC1
inactive: [1] | [2] | [3] | [4] | [5] | [6] | [7] | [8] | [9] | [10] | [11] | [12] | [13] | [14] | [15]

O=C1C=CCCC1
inactive: [1] | [2] | [3] | [4] | [5] | [6] | [7] | [16] | [8] | [9] | [10] | [11] | [12] | [17] | [13] | [14]

CCCCCCCCCCCCSCCOCCO
inactive: [1] | [2] | [3] | [6] | [7] | [16] | [8] | [9] | [10] | [11] | [12] | [18] | [17] | [13] | [14] | [15]

O=C(OCCOCCOCCOC(=O)c1ccccc1)c1ccccc1
inactive: [1] | [2] | [3] | [4] | [6] | [7] | [8] | [9] | [10] | [11] | [12] | [18] | [17] | [13] | [14] | [15]

COC(=O)/C=C/C(C)=C\C=C\C(C)=C\C=C\C=C(C)\C=C\C=C(C)\C=C\C(=O)O
inactive: [1] | [2] | [3] | [4] | [19] | [20] | [6] | [7] | [16] | [8] | [9] | [10] | [11] | [18] | [17] | [13] | [14] | [15]

S=c1[nH][nH]c(=S)s1
inactive: [1] | [2] | [3] | [4] | [5] | [6] | [7] | [9] | [10] | [11] | [12] | [18] | [17] | [13] | [14] | [15]

CCCCCCCCC(=O)OCC(C)OC(=O)CCCCCCCC (centres undefined)
inactive: [1] | [2] | [3] | [4] | [6] | [16] | [8] | [9] | [10] | [11] | [12] | [18] | [17] | [13] | [14] | [15]

COc1ccc(/C=C/S(=O)(=O)NC(=O)c2ccc(C)cc2Cl)cc1
inactive: [1] | [2] | [3] | [5] | [16] | [8] | [10] | [17] | [13] | [14] | [15]

— PubChem BioAssay (Tox21)
